# Assay results from PubChem BioAssay AID588852 (The Scripps Research Institute Molecular Screening Center, 2011).
# The whole screen tested about 360,000 compounds, of which about 4,600 (1.3%) were called active.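 How the source made its calls: active means percent inhibition above its own plate's cutoff, namely the mean of that plate's compound wells plus 3 SD; inactive means the rest.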 The list comes from a sample in which actives are over-represented; it also holds similar structures and randomly drawn compounds.
# Target: Muscarinic acetylcholine receptor M1 (Homo sapiens) (UniProt P11229)
# Sequence (P11229 whole entry, looked up): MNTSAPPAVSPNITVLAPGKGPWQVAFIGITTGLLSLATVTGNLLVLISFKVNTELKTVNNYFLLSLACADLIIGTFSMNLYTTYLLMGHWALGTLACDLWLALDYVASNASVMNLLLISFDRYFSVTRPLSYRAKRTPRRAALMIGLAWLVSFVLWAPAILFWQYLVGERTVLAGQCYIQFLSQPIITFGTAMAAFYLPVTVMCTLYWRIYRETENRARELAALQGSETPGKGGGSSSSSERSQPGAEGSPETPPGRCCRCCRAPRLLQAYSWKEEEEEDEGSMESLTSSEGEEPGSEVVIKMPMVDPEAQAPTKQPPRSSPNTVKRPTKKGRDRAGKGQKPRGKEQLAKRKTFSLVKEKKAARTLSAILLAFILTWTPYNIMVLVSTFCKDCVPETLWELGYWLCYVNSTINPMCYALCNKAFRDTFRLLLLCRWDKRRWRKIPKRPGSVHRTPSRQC
# Assay: CHRM1 blockers of acetylcholine calcium response – CHO-K1 cells, Fluo-8 calcium fluorescence, 1536-well, primary screen (AID 588852);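 further: peak over basal fluorescence ratio during 140 s after agonist addition; 0% = ACh EC80 plus DMSO and 100% = DMSO alone without agonist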
# Conditions: CHO-K1 hM1, Fluo-8 calcium fluorescence, ACh EC80 antagonist; at 3 µM; stronger effect = higher value
row,Compound,inhibition
1,CCOc1ccccc1CN1CCN(C2CCC2)CC1CCO (configuration not stated),-17.7% (inactive)
2,Cc1ccc(C)c(S(=O)(=O)N2CCN(CC(=O)Nc3ccc([N+](=O)[O-])cc3)CC2)c1,9.07% (inactive)
3,COc1cc2ccccc2cc1C(=O)Nc1ccc(S(=O)(=O)Nc2cc(C)on2)cc1,103% (active)
4,Cc1cc(C)n2nc(C(=O)OCC(=O)N(CCC#N)c3ccc(F)cc3)nc2n1,-14.2% (inactive)
5,CC(=O)Nc1ccc(NC(=O)[C@@H](NC(=O)c2cccc(C)c2)C(C)C)cc1,-11.7% (inactive)
6,CCOc1ccc(OCc2ccc(C(=O)N(C)c3ccccc3)o2)cc1,-7.87% (inactive)
7,Fc1cccc2ncnc(OCc3ccccc3)c12,-13.7% (inactive)
8,Cc1ccc(CN2C(=O)N/C(=C/c3cc(C)n(-c4ccccn4)c3C)C2=O)cc1,-1.22% (inactive)
9,Cc1cc(OCCN2CCCC2)cc(C(C)C)c1,82.3% (active)
10,COc1cc(CN2CCN(Cc3ccc(C)cc3)CC2)c([N+](=O)[O-])cc1OC,-6.59% (inactive)
11,COc1ccc(CN(CC(=O)NC2CCCC2)C(=O)CCC(=O)Nc2cc(C)on2)cc1,-0.71% (inactive)
12,O=C(CC[C@H]1O[C@@H](n2ccc(=O)[nH]c2=O)[C@H](O)[C@@H]1O)N[C@H](Cc1ccccc1)C(=O)NCc1ccco1,-4.88% (inactive)
13,CCN1CCN(CCNC(=O)c2ccc(/C=C3/Sc4ccccc4N(Cc4cccc(C)c4)C3=O)cc2)CC1,35.2% (active)
14,O=C(C=CC(=O)Nc1ccc(F)cc1F)Nc1ccc(F)cc1F,-4.83% (inactive)
15,COc1ccc(NC(=O)C2(C)Cc3c(-c4cccc(NC(C)=O)c4)ccnc3O2)cc1 (configuration not stated),-7.09% (inactive)
16,CCCC(O)(c1ccc(OC)cc1)C(CN(C)C)c1ccccc1 (configuration not stated),-7.01% (inactive)
17,CC(C)C1C(=O)N(Cc2cn(CCC3OCCO3)nn2)CCS(=O)(=O)N1Cc1ccc(-c2ccccc2C(F)(F)F)cc1 (configuration not stated),-16.4% (inactive)
18,COc1cc(/C=C2/SC(=S)N(Cc3ccccc3)C2=O)cc(OC)c1O,30.7% (active)
19,CC1CCCN(CCOCCOc2ccccc2-c2ccccc2)C1 (configuration not stated),5.61% (inactive)
20,O=C(O)C(c1ccccc1)C1(O)CCCCC1 (configuration not stated),-17.6% (inactive)
21,CCCC(=O)N1CCC1(C)C(=O)Nc1ccc(-n2cncn2)cc1 (configuration not stated),-15.8% (inactive)
22,O=C(Nc1ccc(S(=O)(=O)N2CCCCC2)cc1)C1CCN(C(=O)c2ccc(F)cc2)CC1,9.2% (inactive)

row,Compound,inhibition
1,Cc1nn(CCCC(=O)NCc2ccccc2Cl)c(=O)c2nccn12,-19.9% (inactive)
2,CCC(C)NCCOCCOc1ccc(Br)cc1C (configuration not stated),34.6% (active)
3,CC12CN(Cc3ccccc3)CC(C)(CN(Cc3ccccc3)C1)C2=NO,38.2% (active)
4,Cc1ccc(Cc2c(-c3ccco3)nc3ccc(Cl)cn23)cc1,-22.8% (inactive)
5,CN(CC(=O)Nc1ccc(F)cc1)CC(=O)Nc1ccc(Cl)c(S(=O)(=O)N2CCOCC2)c1,-20.8% (inactive)
6,N#Cc1ccc(OCCN2C(=O)NC3(CCSC3)C2=O)cc1 (configuration not stated),5.7% (inactive)
7,NC(=O)C1=C[C@@H](c2csc3ccccc23)C[C@@H](OCc2ccc(CO)cc2)O1,-1.54% (inactive)
8,CC(C)OCCCNc1ncnc2c1[nH]c1ccc(F)cc12,49.6% (active)
9,CN(Cc1ccccc1)CC(O)COc1ccc(CNCc2cc3ccccc3s2)cc1 (configuration not stated),15.1% (inactive)
10,OCC1(CCc2ccccc2)CCN(Cc2ccc3nsnc3c2)CC1,-4.82% (inactive)
11,CC(C(=O)NC1CCCCC1)N1C(=O)c2cccc3cccc1c23 (configuration not stated),8.39% (inactive)
12,C/C(O)=C\c1nc(=O)c2c(C)cc(C)nc2n1-c1ccccc1,-3.66% (inactive)
13,COc1cccc(C(=O)OCC(=O)c2[nH]c(C)c(C(C)=O)c2C)c1,8.52% (inactive)
14,CCN(CCCNC(=O)CSc1cc(=O)n(C)c2cc(Cl)ccc12)Cc1ccccc1,2.6% (inactive)
15,O=C(Nc1ccc2c(c1)OCCO2)C(C1CC1)N1CCC(Cc2ccccc2)CC1 (configuration not stated),34.6% (inactive)
16,COc1ccc(C2=Nc3ccccc3NC(=O)C2N(C(=O)c2cc3ccccc3[nH]2)c2ccccc2)cc1 (configuration not stated),-26.4% (inactive)
17,COC(=O)C1=C(C)NC(=O)/C1=C/c1ccc(CNS(=O)(=O)c2ccc(C)cc2)o1,8.24% (inactive)
18,O=C(Cc1ccccc1)Nc1c(Cl)ccc2nsnc12,-7.81% (inactive)
19,CN1OC[C@@H]2CN(C(=O)c3cccc4ccccc34)[C@H](c3ccc(N4CCCCC4)cc3)C[C@@H]21,19.7% (inactive)
20,CCN(CCCCOC(=O)c1ccc(OC)c(OC)c1)C(C)Cc1ccc(OC)cc1 (configuration not stated),91.6% (active)
21,Cc1ccc(Cl)c(OCC(=O)NN2CCN(C)CC2)c1,-16.2% (inactive)
22,Cc1cc(OC(=O)c2ccc(Cl)cc2)cc(=O)n1C,-25.4% (inactive)

row,Compound,inhibition
1,Cc1cc(NC(=O)COC(=O)c2ccc(F)c(S(=O)(=O)N3CCOCC3)c2)no1,-35% (inactive)
2,O=C1c2ccccc2C(c2nc3ccccc3[nH]2)N1c1ccccc1 (configuration not stated),-32.7% (inactive)
3,O=C(CSc1nnc2c(n1)[nH]c1ccccc12)NC1CCCCC1,-3.99% (inactive)
4,CC(C)(C)NC(=O)CSC(=Nc1ccccc1F)NC#N,-1.14% (inactive)
5,COc1ccccc1C(=O)NCCC(=O)NCC(c1ccco1)N1CCCCC1 (configuration not stated),-5.11% (inactive)
6,CCc1nc2ccc(C(=O)N3CCN(S(=O)(=O)CC)CC3)cn2c1N(C=O)CCC(C)C,-13.9% (inactive)
7,O=C(Nc1ccc2ccccc2c1)Nc1ccc2snnc2c1,32.8% (active)
8,CC(C)CN1CCC1(C)C(=O)Nc1ccc(OC(F)F)cc1 (configuration not stated),1.99% (inactive)
9,Cc1ccc(S(=O)(=O)NCCC(=O)NC2CCN(Cc3ccccc3)CC2)cc1,-6.1% (inactive)
10,CCN(CC)CCNC(=O)c1ccc(NC(=O)c2cc(-c3ccncc3)nc3ccccc23)cc1,45.5% (active)
11,CCOC(=O)C1=CCC2C(=O)N(Cc3ccccc3)C(=O)C12 (configuration not stated),-8.51% (inactive)
12,CCCC1=Nc2cc(C(=O)NCCN3CCCC3)ccc2Sc2ccccc21,44% (active)
13,Cc1ccccc1C(OCC(O)CN1CCCCC1CCO)c1ccccc1 (configuration not stated),28.9% (active)
14,COc1ccc(-c2cc(NC=O)c3ncc(-c4cc(OC)c(OC)c(OC)c4)n3c2)c(OC)c1,5.71% (inactive)
15,CCN1C(=O)[C@H]2[C@@H](c3ccccc3)N[C@]3(CCCN(Cc4ccc(C)cc4)C3=O)[C@H]2C1=O,-5.93% (inactive)
16,C=CCOc1ccc(/C=C/C(=O)OCC(=O)NCC2CCCO2)cc1 (configuration not stated),-1.61% (inactive)
17,COC(=O)c1ccc(CN2C(=O)C(Cc3ccccc3)ON=C2c2ncccc2C)o1 (configuration not stated),0.28% (inactive)
18,CCn1c(C(C)C)n[nH]c1=S,-7.45% (inactive)
19,O=C(c1ccc(N2CCCC2=O)cc1)N1CCN(c2ccc(C(F)(F)F)cc2[N+](=O)[O-])CC1,53.8% (active)
20,NS(=O)(=O)c1cccc(NC(=O)CC23CC4CC(CC(Br)(C4)C2)C3)c1,6.38% (inactive)
21,COc1ccc(CC(=O)Nc2ccccc2NC(=O)c2ccco2)cc1OC,-6.85% (inactive)
22,COc1ccccc1NC(=S)N1CCN(C(c2ccccc2)c2ccccc2)CC1,53.1% (active)

row,Compound,inhibition
1,O=C(NCc1ccccc1Cl)C1CCN(c2ncnc3c2nc2n3CCCCC2)CC1,-5.23% (inactive)
2,CNC[C@H]1OCc2cnnn2CCCC(=O)N([C@H](C)CO)C[C@@H]1C,-31.6% (inactive)
3,Cc1ccc(O)c(NC(=S)NC(=O)COc2ccc(Br)cc2)c1,34.7% (active)
4,O=C(COc1ccc(Cl)cc1)NC(=S)Nc1ccccc1N1CCOCC1,1.11% (inactive)
5,CCOc1ccc(Nc2nc(Cc3nnc(SCC(=O)NC4CCCC4)n3C)cs2)cc1,-22.9% (inactive)
6,Cc1nccn1-c1ccc(NC(=O)[C@H]2O[C@@H](n3cnc4c(N)ncnc43)[C@H](O)[C@@H]2O)cc1,-16.5% (inactive)
7,O=C(c1ccccc1)C(O)(CN1CCCCC1)c1ccccc1 (configuration not stated),1.74% (inactive)
8,CC(C)N1CCC(N2CCN(Cc3cccnc3)CC2CCO)CC1 (configuration not stated),-8.8% (inactive)
9,CC(=O)c1c(C)[nH]c(C(=O)COC(=O)c2cccc(S(=O)(=O)N(C)c3ccccc3)c2)c1C,57% (active)
10,COc1ccc(-c2cc(NC=O)c3ncc(-c4ccccc4)n3c2)cc1OC,4.7% (inactive)
11,CC(=O)c1c(C)[nH]c(C(=O)COC(=O)c2cccs2)c1C,10.1% (inactive)
12,COc1ccc2[nH]c(=O)c(CN(Cc3cccnc3)S(=O)(=O)c3ccccc3F)cc2c1,30.8% (active)
13,Cc1sc2ncn(CC(=O)NCCCC(=O)N3CCN(c4ccccc4F)CC3)c(=O)c2c1C,9.4% (inactive)
14,CCCCN1CC(N2CCN(Cc3cccc(C)c3)CC2)CS1(=O)=O (configuration not stated),8.04% (inactive)
15,CC(=O)c1ccc(NC(=O)CSc2nc3ccccc3c(=O)n2CCCN2CCOCC2)cc1,1.86% (inactive)
16,COc1ccc(C(=O)NC(=S)NC2CCCCC2)cc1,-6.7% (inactive)
17,Cc1ccc(C(=O)NC(C)C(c2cccs2)N2CCOCC2)cc1C (configuration not stated),-6.99% (inactive)
18,CCOC(=O)C1CCN(Cc2ccc(-c3ccccc3)cc2)CC1,25.5% (inactive)
19,COc1ccccc1CNc1nc(Nc2ccccc2Cl)c2sccc2n1,30.1% (active)
20,C[C@@H](C(=O)Nc1ccc2ccccc2c1)[C@@H]1C[C@@]1(C)[C@@H](NC(=O)c1cccnc1)c1ccccc1,-3.75% (inactive)
21,CCOC(=O)c1[nH]c2ccc(OC)cc2c1NC(=O)N1CCOCC1,-21.5% (inactive)
